Source: PubChem
MBD2 inh: MBD2-methylated oligo binding inhibition. TR-FRET, MBD2 binding to methylated oligonucleotide. inhibition, % at 4.4 µM. 370,000 tested, 0.31% active; in the data active = inhibition above about 13%
PLC-gamma1 inh: PLC-gamma1 (human) inhibition, primary screen | purified PLC-gamma1, fluorogenic substrate, fluorescence | inhibition, % at 12.2 µM | 370,000 tested, 0.84% active; in the data active = inhibition above about 9.5%
UHRF1 binding: human UHRF1 methylated DNA binding inhibitors; 370,000 tested, 0.75% active; UHRF1 binding to methylated oligo, TR-FRET; AID 687016; inhibition, % at 4.4 µM; in the data active = inhibition above about 21%;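 also: UHRF1 SRA domain binding a hemimethylated CpG hairpin DNA probe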
PLCb3 inh: inhibitors of human phospholipase C beta3 | Q01970 | Purified PLC-beta3, fluorogenic substrate, fluorescence | inhibition, % at 12.2 µM | 370,000 tested, 0.18% active; in the data active = inhibition above about 11%
Target sequence (Q01970 whole entry, looked up): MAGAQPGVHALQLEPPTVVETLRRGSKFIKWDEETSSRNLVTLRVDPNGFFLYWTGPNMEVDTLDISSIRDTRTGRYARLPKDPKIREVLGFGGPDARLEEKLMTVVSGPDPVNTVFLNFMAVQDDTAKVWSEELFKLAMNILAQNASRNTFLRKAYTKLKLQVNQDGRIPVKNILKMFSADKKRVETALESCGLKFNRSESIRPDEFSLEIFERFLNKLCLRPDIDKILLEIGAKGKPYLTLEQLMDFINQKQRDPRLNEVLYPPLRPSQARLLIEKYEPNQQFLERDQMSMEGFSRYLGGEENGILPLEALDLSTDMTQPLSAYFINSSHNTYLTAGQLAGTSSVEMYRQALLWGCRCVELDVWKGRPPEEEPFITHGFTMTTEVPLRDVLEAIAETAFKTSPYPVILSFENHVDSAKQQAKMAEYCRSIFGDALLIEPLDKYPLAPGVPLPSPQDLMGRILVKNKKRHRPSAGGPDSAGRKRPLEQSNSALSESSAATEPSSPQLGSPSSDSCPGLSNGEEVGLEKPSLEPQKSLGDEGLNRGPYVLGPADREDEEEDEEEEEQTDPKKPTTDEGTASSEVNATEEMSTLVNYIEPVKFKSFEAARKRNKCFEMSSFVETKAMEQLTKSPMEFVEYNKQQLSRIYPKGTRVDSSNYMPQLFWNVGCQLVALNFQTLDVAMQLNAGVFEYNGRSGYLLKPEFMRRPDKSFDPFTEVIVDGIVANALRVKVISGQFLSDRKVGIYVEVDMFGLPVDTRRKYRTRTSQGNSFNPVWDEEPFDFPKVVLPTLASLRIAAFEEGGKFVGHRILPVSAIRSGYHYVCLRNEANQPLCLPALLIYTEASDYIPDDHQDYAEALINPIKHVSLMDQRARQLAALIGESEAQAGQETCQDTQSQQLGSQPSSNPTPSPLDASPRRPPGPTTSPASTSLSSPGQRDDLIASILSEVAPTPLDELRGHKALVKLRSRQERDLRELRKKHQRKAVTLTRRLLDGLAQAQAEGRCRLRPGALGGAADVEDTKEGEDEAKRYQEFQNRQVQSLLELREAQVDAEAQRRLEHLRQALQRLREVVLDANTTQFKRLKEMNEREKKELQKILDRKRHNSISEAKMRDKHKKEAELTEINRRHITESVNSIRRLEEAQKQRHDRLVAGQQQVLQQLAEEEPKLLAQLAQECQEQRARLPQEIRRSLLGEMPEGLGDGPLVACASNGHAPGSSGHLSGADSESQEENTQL
LEDGF integ inh: blocks HIV-1 LEDGF/p75-dependent DNA integration; inhibition, % at 3.7 µM; TR-FRET IN-LEDGF/p75 DNA integration, Eu/Cy5; 370,000 tested, 0.64% active;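 active = inhibition above the screen-wide mean plus 3 SD, cut at about 13% in these data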;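 also: signal is the Cy5 over europium emission ratio at 671 and 618 nm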
UHRF1 DNA bind: UHRF1 methyl-oligo binding inhibition as MBD2 counter-screen; UHRF1 binding to methylated oligonucleotide, TR-FRET; inhibition, % at 4.4 µM; shares compounds with MBD2 inh; AID 720530; 1,000 tested, 25% active; in the data active = inhibition above about 21%;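 also: UHRF1 SRA domain binding a labeled hemimethylated CpG hairpin DNA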
MBD2 confirm: confirmation of human MBD2-DBD methylated oligonucleotide binding inhibitors; shares compounds with MBD2 inh; TR-FRET MBD2-DBD binding to methylated oligonucleotide; inhibition, % at 4.4 µM; 1,000 tested, 26% active; AID 720531
IN multimer act: counter-screen for LEDGF/p75 integration inhibitors: HIV-1 integrase multimerization activators; TR-FRET HIV-1 integrase multimerization, biochemical; activation, % at 7.7 µM; 2,000 tested, 17% active; shares compounds with LEDGF integ inh; AID 1053131; in the data active = activation above about 8.9%
TRFRET interf: optically interferes with TR-FRET readout in LEDGF counter-screen; shares compounds with LEDGF integ inh; TR-FRET optical interference counterscreen, HIV-1 IN multimerization; inhibition, % at 7.7 µM; 2,000 tested, under 10 active; AID 1053135;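 active = inhibition above the mean over all tested compounds plus 3 SD, which no compound reached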
IN-LEDGF confirm: confirmation of HIV-1 LEDGF/p75-dependent integration inhibitors; shares compounds with LEDGF integ inh; TR-FRET LEDGF/p75-dependent HIV-1 integration, biochemical; inhibition, % at 3.7 µM; 2,000 tested, 36% active; AID 1053136
Of the large screens only hits and unclear results are named; the others gave an inactive call (follow-up assays come after a bar, where shown). Hits are enriched below; roughly 2.4% of the tested compounds scored in any of these assays. Rule as the data show it, unless noted: active = inhibition above about 14%; inactive = the rest.

C(#CCN1CCOCC1)COCc1ccccc1	none
C=CCn1c(O)c(C(C)=NCCCN(C)C)c(=O)[nH]c1=O	none
C=C1C(=O)C(C)=C2C(=O)N3Cc4[nH]c5ccccc5c4CC3(C(=O)OC)C12 (centres undefined)	none
CCn1c(C)cc(/C=C2\C(=O)NC(=O)N(c3ccccc3C)C2=O)c1C	none
CNC(C(=O)c1ccccc1)C(OC)c1ccc(C)cc1 (centres undefined)	none
Cc1ccc(-c2nc3ccccc3c(=O)n2-c2ccccn2)cc1	none
N#Cc1c(/N=C/c2c(O)n(Cc3ccco3)c(=O)[nH]c2=O)sc2c1CCCC2	UHRF1 binding 46, LEDGF integ inh 34 | IN multimer act inactive | TRFRET interf inactive | IN-LEDGF confirm inactive
O=C1NC(=O)N(Cc2ccco2)C(=O)/C1=C/C=C/c1ccco1	MBD2 inh 74, UHRF1 binding 100, LEDGF integ inh 92 | UHRF1 DNA bind 55 | MBD2 confirm 30 | IN multimer act inactive | TRFRET interf inactive | IN-LEDGF confirm 56
CCOC(=O)CC[C@@H]1CC[C@]2(CCCN(Cc3cccnc3)C2)O1	none
O=C(Nc1ccc(F)cc1)OC1CN2CCC1CC2 (centres undefined)	none
COc1ccc(CCNCc2ccc(C)s2)cc1OC	none
CCCNC1=C(C)C(=O)C2=C(C1=O)C(COC(N)=O)[C@]1(OC)C3NC3CN21 (some centres undefined)	MBD2 inh 18, UHRF1 binding 60, LEDGF integ inh 53 | UHRF1 DNA bind inactive | MBD2 confirm inactive | IN multimer act 19 | TRFRET interf inactive | IN-LEDGF confirm 63
CN1Cc2ccccc2-n2nncc2C1	none
CN1C(=O)/C(=C/C=C/c2ccco2)C(=O)NC1=S	MBD2 inh 23, UHRF1 binding 72, LEDGF integ inh 60 | UHRF1 DNA bind 62 | MBD2 confirm 22
Cc1cc(/C=C2\C(=O)NC(=O)N(Cc3ccccc3)C2=O)c(C)n1-c1ccc(Cl)c(C(=O)O)c1	MBD2 inh 37, UHRF1 binding 92, LEDGF integ inh 43 | UHRF1 DNA bind 72 | MBD2 confirm 29 | IN multimer act inactive | TRFRET interf inactive | IN-LEDGF confirm 44
CNc1ccc2nc3ccccc3[n+](C)c2c1	MBD2 inh 15 | UHRF1 DNA bind inactive | MBD2 confirm 20
NC(Cc1ccc(N(CCCl)CCCl)cc1)C(=O)O (centres undefined)	none
Cc1ccc(/C=C2/C(=O)NC(=O)N(Cc3ccc(F)cc3)C2=O)o1	none
CC(C)(C)C(=O)N1Cc2cc(-c3ccccc3)ccc2-n2nncc2C1	LEDGF integ inh 15 | IN multimer act inactive | TRFRET interf inactive | IN-LEDGF confirm inactive
COc1ccc(-c2ccc3c(c2)CN(C(=O)C(C)(C)C)Cc2cnnn2-3)cc1	none
CCC1=Nc2cc(C(=O)N3CCC4(CC3)OCCO4)ccc2Sc2ccc(C)cc21	MBD2 inh 21 | UHRF1 DNA bind inactive | MBD2 confirm inactive
COc1ccc(-c2n(-c3ccccn3)c3ccccc3[n+]2-c2ccccn2)cc1	MBD2 inh 46, UHRF1 binding 31 | UHRF1 DNA bind 74 | MBD2 confirm 88
NC(=O)c1ccc(N=Cc2c(O)n(Cc3ccco3)c(=O)[nH]c2=O)cc1	MBD2 inh 23, UHRF1 binding 60, LEDGF integ inh 57 | UHRF1 DNA bind inactive | MBD2 confirm 22 | IN multimer act 12 | TRFRET interf inactive | IN-LEDGF confirm 50
Cc1ccc2c(C)c3ccc4ccccc4c3c[n+]2c1	MBD2 inh 72, UHRF1 binding 27 | UHRF1 DNA bind 43 | MBD2 confirm 83
CN(C)C1C(=O)C(C(N)=O)=C(O)C2(O)C(=O)C3=C(O)c4c(O)cccc4C(C)(O)C3C(O)C12 (centres undefined)	MBD2 inh 31, UHRF1 binding 71, LEDGF integ inh 53 | UHRF1 DNA bind inactive | MBD2 confirm inactive | IN multimer act 21 | TRFRET interf inactive | IN-LEDGF confirm 23
CN(C)Cc1c[nH]c2cc([N+](=O)[O-])ccc12	MBD2 inh 19 | UHRF1 DNA bind inactive | MBD2 confirm inactive
C[C@]12CCC3C(CC[C@H]4C[C@@H](O)CC[C@]34C)C1[C@H]1CN=N[C@H]1[C@@H]2O (some centres undefined)	none
CCc1ccc(N2C(=O)NC(=O)/C(=C\c3cccn3CCOc3ccc(C(C)C)cc3)C2=O)cc1	none
O=C(CN1C(=O)[C@@H](Cc2ccc(O)cc2)N=C(c2ccccc2)c2ccccc21)NC1CCCCC1	none
COCCCn1c(N)c(C(=O)OCCOC)c2nc3ccccc3nc21	LEDGF integ inh 28 | IN multimer act inactive | TRFRET interf inactive | IN-LEDGF confirm inactive
COC(=O)CC1(CC(=O)OC)C(=O)N(c2ccccc2)C(=O)N(c2ccccc2)C1=O	MBD2 inh 55 | UHRF1 DNA bind inactive | MBD2 confirm inactive
C=C1C(=O)O[C@@H]2C[C@@H](C)[C@@H]3C=CC(=O)[C@@]3(C)[C@@H](OC(=O)CC(=O)O[C@H]3[C@@H]4C(=C)C(=O)O[C@@H]4C[C@@H](C)[C@@H]4C=CC(=O)[C@]43C)[C@H]12	LEDGF integ inh 25 | IN multimer act inactive | TRFRET interf inactive | IN-LEDGF confirm 59
COc1cc2c(ccc3c4cc(OC)c(OC)cc4c[n+](C)c23)cc1O	MBD2 inh 88, UHRF1 binding 24 | UHRF1 DNA bind 56 | MBD2 confirm 100
COC(=O)CC1(CC(=O)OC)C(=O)NC(=O)NC1=O	none
COc1cc2c(cc1OC)-c1c(OC)c(OC)cc3c1[C@H](C2)N(C)CC3	MBD2 inh 20, UHRF1 binding 41, LEDGF integ inh 26 | UHRF1 DNA bind inactive | MBD2 confirm inactive | IN multimer act inactive | TRFRET interf inactive | IN-LEDGF confirm 25
Cc1ccc(OCCn2cccc2/C=C2/C(=O)NC(=O)N(Cc3ccco3)C2=O)cc1	UHRF1 binding 64, LEDGF integ inh 58 | IN multimer act inactive | TRFRET interf inactive | IN-LEDGF confirm 37
Nc1c(C(=O)NCC2CCCO2)c2nc3ccccc3nc2n1Cc1ccco1 (centres undefined)	MBD2 inh 17 | UHRF1 DNA bind inactive | MBD2 confirm inactive
CC(C)N(CC(O)c1cccc([N+](=O)[O-])c1)C(C)C (centres undefined)	none
COc1ccc(CC2=NCCc3cc(OC)c(OC)cc32)cc1OC	UHRF1 binding 21, LEDGF integ inh 27 | IN multimer act inactive | TRFRET interf inactive | IN-LEDGF confirm inactive
Cn1cccc1/C=C1\C(=O)NC(=O)N(Cc2ccco2)C1=O	MBD2 inh 20, UHRF1 binding 63, LEDGF integ inh 65 | UHRF1 DNA bind 30 | MBD2 confirm 14
CN(C)CCN=Cc1c(O)n(Cc2ccco2)c(=O)[nH]c1=O	none
